Luciferase inh – inhibitors of firefly (Photinus pyralis) luciferase. P08659. purified P. pyralis luciferase, luminescence, biochemical. Potency, µM (highest dose often 115 µM), hits mostly inhibitors. hit rate 2.5% among 76,000; further: nearly all actives have a fitted effect of over 65% in size
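Luminescence read by CCD imager after adding enzyme (10nM final) to wells holding compound, titrated in qHTS. Substrates 10uM each D-luciferin and ATP; buffer 50mM Tris acetate pH 7.5, 10mM Mg acetate, Tween-20, BSA.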
3T3 cytotox – NIH 3T3 cell cytotoxicity; hit rate 4.3% among 94,000; NIH 3T3 viability, CellTiter-Glo ATP luminescence, 48-72 h; AID 1345082; Potency, µM (doses to about 96.7 µM), usual class: inhibitors; further: nearly all actives have a fitted effect of over 55% in size
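Cytotoxicity was measured by CellTiter-Glo ATP luminescence after 48 or 72 h compound exposure at 37 °C. Mouse NIH 3T3 fibroblasts were seeded at 400 cells/well and dosed by 23 nL pin transfer.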
HEK cytotox – kills HEK 293 cells; HEK 293 viability, ATP luminescence (CellTiter-Glo), 48-72 h; Potency, µM (titrated, usually from 115 µM), actives largely listed as inhibitors; hit rate 6.6% among 94,000; further: nearly all actives have a fitted effect of over 60% in size
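Read-out: CellTiter-Glo ATP luminescence. Cells: HEK 293, 250 cells/well. Exposure: 48 or 72 hr, 37 degree Celsius.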
hNpr1 antagonist – antagonists of human natriuretic peptide receptor Npr1; AID 1347048; Potency, µM (doses to about 46.3 µM), most hits filed as inhibitors; HEK293 hNpr1 GloSensor cGMP, ANP-stimulated luminescence; hit rate 1.6% among 76,000; calls by dose curve; further: nearly all actives have a fitted effect of over 60% in size
Target sequence (P16066 whole entry, looked up): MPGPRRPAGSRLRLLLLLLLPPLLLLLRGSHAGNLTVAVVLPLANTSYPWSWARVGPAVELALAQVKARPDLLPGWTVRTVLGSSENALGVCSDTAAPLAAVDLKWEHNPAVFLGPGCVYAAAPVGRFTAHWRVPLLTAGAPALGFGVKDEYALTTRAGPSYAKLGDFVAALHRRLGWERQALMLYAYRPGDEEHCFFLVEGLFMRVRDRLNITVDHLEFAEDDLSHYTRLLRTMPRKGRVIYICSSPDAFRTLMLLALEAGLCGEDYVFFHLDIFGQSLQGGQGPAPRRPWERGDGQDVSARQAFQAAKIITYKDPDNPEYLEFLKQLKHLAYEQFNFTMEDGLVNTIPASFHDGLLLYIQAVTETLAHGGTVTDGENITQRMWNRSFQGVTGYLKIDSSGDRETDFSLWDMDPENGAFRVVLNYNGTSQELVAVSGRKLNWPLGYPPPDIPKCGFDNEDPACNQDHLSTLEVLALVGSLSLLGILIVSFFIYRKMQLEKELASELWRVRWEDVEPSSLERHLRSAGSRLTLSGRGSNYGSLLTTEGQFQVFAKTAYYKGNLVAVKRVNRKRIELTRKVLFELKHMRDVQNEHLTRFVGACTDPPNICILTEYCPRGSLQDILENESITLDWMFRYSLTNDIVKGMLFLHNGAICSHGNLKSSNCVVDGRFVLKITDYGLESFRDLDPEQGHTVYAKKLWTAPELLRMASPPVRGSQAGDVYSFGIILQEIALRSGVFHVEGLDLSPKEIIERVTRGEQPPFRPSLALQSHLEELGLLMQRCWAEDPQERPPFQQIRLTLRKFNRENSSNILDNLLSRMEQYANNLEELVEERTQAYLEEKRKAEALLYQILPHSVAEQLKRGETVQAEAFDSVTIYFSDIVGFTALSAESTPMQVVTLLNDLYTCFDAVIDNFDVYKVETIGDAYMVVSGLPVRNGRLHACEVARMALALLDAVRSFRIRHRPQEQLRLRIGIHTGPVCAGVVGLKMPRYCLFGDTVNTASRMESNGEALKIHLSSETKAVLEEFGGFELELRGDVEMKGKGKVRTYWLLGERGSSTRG
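Compound pre-incubated 30 min at room temperature on GloSensor-loaded HEK293 cells stably carrying hNpr1 and the pGS-40F cGMP biosensor. Stimulation uses hNppA at 0.1 nM final; luminescence is taken at baseline and 20 min post-agonist.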
A number is an active result; ! = not active in a repeat. Shown are actives, neighbours in structure and some others; about 11% of the full set was active somewhere. Unless noted, the call rests on the fitted dose curve; in most records, active means well fitted curve in the direction sought with a large enough effect; inconclusive means small, poorly fitted or top-dose-only effect, or another doubt; inactive means no such curve, though single readings can be large; an effect the other way counts as inactive or inconclusive.

OCC1CN(c2ncccn2)CC12CCN(Cc1ccsc1)CC2 (stereo not drawn) was read as Luciferase inh inactive, 3T3 cytotox inactive, HEK cytotox inactive and hNpr1 antagonist inactive.
For COCC(=O)NC[C@@H]1C=C(C)[C@H](Cc2nc3ccccc3[nH]2)C[C@H]1C(C)C the results were Luciferase inh inactive, 3T3 cytotox inconclusive, HEK cytotox inconclusive and hNpr1 antagonist inactive.
CN(Cc1cccc(C(F)(F)F)c1)C(=O)c1cccc(Cl)c1 was read as Luciferase inh inactive, 3T3 cytotox inconclusive, HEK cytotox 100µM and hNpr1 antagonist inactive.
`CNC(=O)N1CCC2(CC1)CC(N(Cc1ccc(F)cc1)C1CC1)CCO2` (stereo not drawn) gave Luciferase inh inactive, 3T3 cytotox inactive, HEK cytotox inactive and hNpr1 antagonist inactive.
`CC#CCn1cc2c3c(cccc31)[C@H](CC(C)C)N[C@H](C(=O)NCc1ccco1)C2` gave Luciferase inh inactive, 3T3 cytotox 89.1µM, HEK cytotox inconclusive and hNpr1 antagonist inactive.
For Cc1ccccc1CN1CCOc2cc([S+](=O)([O-])Nc3nncs3)ccc2C1 the results were Luciferase inh inactive, 3T3 cytotox inconclusive, HEK cytotox inactive and hNpr1 antagonist inactive.
`O=C(CN1C(=O)C(c2ccccc2)=NC12CCCC2)Nc1ccc(C(F)(F)F)cc1` gave Luciferase inh inactive, 3T3 cytotox inconclusive, HEK cytotox 44.7µM and hNpr1 antagonist inconclusive.
For O=C(c1ccc(F)cc1Cl)N1CCC2(CC1)NC(=O)N(c1ccccc1Cl)N2 the results were Luciferase inh inactive, 3T3 cytotox inconclusive, HEK cytotox inconclusive and hNpr1 antagonist inactive.
`Clc1cccc(-c2cnc([C@@H]3COCCN3Cc3ccccc3)[nH]2)c1` gave Luciferase inh inactive, 3T3 cytotox 79.4µM, HEK cytotox 100µM and hNpr1 antagonist inconclusive.
For COc1ccc(CNc2cc3c(cn2)CN(C)CCN3)cc1OC the results were Luciferase inh inactive, 3T3 cytotox inconclusive, HEK cytotox inconclusive and hNpr1 antagonist inactive.
For COc1cc(C)c2c(c1C)C[C@H]([C@H](C)C(=O)NC1CCCC1)CC2 the results were Luciferase inh inactive, 3T3 cytotox inconclusive, HEK cytotox 40µM and hNpr1 antagonist inconclusive.
For COC(=O)COc1cccn2c(=O)c(-c3cc(C)n(-c4ccc(Cl)c(Cl)c4)n3)c(C)nc12 the results were Luciferase inh inactive, 3T3 cytotox inactive, HEK cytotox inactive and hNpr1 antagonist inactive.
Cc1nn(-c2ccccc2)c2c1C(C(C)C)N(C1CN(C(=O)c3ccc(Cl)cc3)C1)C2=O (stereo not drawn) was read as 3T3 cytotox inconclusive and HEK cytotox 32µM.
COCCCNC(=O)c1nc2cccnc2n(CCc2ccccc2)c1=O was read as 3T3 cytotox inactive and HEK cytotox inactive.
COc1ccc(CCNC(=O)C2CCCN(Cc3cccc(-c4cccc(C)c4)c3)C2)cc1 (stereo not drawn) was read as 3T3 cytotox inconclusive and HEK cytotox 22µM.
Screening COc1ccc(CN2CCCC3(C2)C(=NC2CCCC2)NC(=O)N3c2cccnc2)cc1 (stereo not drawn) returned 3T3 cytotox 22.4µM and HEK cytotox inactive.
Screening Cc1ccc(-c2noc(-c3nc(-c4cccnc4)no3)n2)cc1 returned Luciferase inh inactive, 3T3 cytotox inactive, HEK cytotox inactive and hNpr1 antagonist inactive.
For COc1ccccc1-c1ccc(C(=O)N2CCC(N[S+](=O)([O-])c3cccs3)CC2)cc1 the results were 3T3 cytotox inconclusive and HEK cytotox 89µM!.
`Cn1ncc2c(C(=O)NCC3CC3)cc(-c3ccsc3)nc21` gave 3T3 cytotox 89µM and HEK cytotox inconclusive.
Screening Cc1ccc(NC(=O)Cn2nc3n(c2=O)CCCC3)c(C)c1 returned Luciferase inh inactive, 3T3 cytotox inactive, HEK cytotox inactive and hNpr1 antagonist inactive.
`COCCN1CCCCCC(O)c2cc(C(=O)N(C)Cc3cccnc3)ccc21` (stereo not drawn) gave Luciferase inh inactive, 3T3 cytotox inconclusive, HEK cytotox inconclusive and hNpr1 antagonist inactive.
COc1cc(-c2cc3c(nc2-c2ccccc2)nc(C(=O)NCCN(C)C)n3C)ccn1 was read as Luciferase inh inactive, 3T3 cytotox inconclusive, HEK cytotox inconclusive and hNpr1 antagonist inactive.
Screening CN1C[C@@H](NC(=O)c2ccc(F)cc2)C[C@H]1c1nc(-c2ccc3c(c2)OCO3)no1 returned Luciferase inh inactive, 3T3 cytotox inconclusive, HEK cytotox 79.4µM and hNpr1 antagonist inactive.
CC(C)NC(=O)C[C@@H]1CCNC[C@@H]1Cc1cc(-c2ccc(C(C)(C)C)cc2)on1 was read as Luciferase inh inactive, 3T3 cytotox 35µM, HEK cytotox 40µM and hNpr1 antagonist inactive.
